Screening data (PubChem)
This is a sample that favours compounds with a hit; in the whole collection about 4.6% have one here.
CF NFkB block: inhibitors of cystic fibrosis induced NF-kB | AID 588850 | inhibition, % at 5 µM | 360,000 compounds, 0.86% hits | KKLEB NF-kB-GFP reporter, PAF-induced, GFP fluorescence overnight;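 active means at least 50% inhibition at 5 µM, scaled per plate between neutral and stimulator controls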;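 further: PAF is a Pseudomonas aeruginosa culture filtrate used as stimulus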
Mdm2 MdmX PPI: inhibitors of human Mdm2/MdmX interaction. 330,000 compounds, 3% hits. inhibition, % at 8 µM. O15151+Q00987. SaOS-2 split-luciferase Mdm2/MdmX complementation, luminescence;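 active means inhibition of at least 50% at 8 µM in the primary screen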
KKLEB tox: counter-screen for CF NF-kB inhibitors: cytotoxicity; KKLEB CF airway cells viability, ATPlite luminescence, overnight; hits give low values; cells stimulated with P. aeruginosa culture filtrate; activity change (cytotoxicity), % at 5 µM; 360,000 compounds, 0.36% hits; AID 602141;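 active means corrected activity change at or below -50% at 5 µM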
HIF-2a block: HIF-2a inhibition; 786-0 RCC cells HIF-2a reporter, luciferase luminescence, overnight; inhibition, % at 18.8 µM; 360,000 compounds, 0.72% hits;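 active means inhibition of the luminescence signal of 40% or more relative to plate controls, in a single-dose primary screen at 18.75 µM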
ABHD5-PLIN5 inh: blocks binding of human ABHD5 to perilipin-5 | AID 602281 | inhibition, % at 4 µM | Q00G26+Q8WTS1 | 360,000 compounds, 0.78% hits | Split G. princeps luciferase complementation, luminescence, 4 h;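 active means inhibition above the mean inhibition across every tested compound plus 3 SD, cut at about 22% in these data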
Target sequence (Q00G26 whole entry, looked up): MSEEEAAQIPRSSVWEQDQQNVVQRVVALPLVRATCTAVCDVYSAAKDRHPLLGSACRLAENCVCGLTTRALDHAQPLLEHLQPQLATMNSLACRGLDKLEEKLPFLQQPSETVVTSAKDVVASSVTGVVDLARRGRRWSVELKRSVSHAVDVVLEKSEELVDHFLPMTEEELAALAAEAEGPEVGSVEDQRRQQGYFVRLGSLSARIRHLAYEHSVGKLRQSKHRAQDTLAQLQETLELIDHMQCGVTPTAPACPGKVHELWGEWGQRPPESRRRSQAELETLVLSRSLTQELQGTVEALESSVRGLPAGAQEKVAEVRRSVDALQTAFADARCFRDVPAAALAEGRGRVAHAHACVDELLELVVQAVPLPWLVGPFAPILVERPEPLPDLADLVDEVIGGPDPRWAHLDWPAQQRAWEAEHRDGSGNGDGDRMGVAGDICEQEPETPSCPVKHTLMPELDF
Target sequence (Q8WTS1 whole entry, looked up): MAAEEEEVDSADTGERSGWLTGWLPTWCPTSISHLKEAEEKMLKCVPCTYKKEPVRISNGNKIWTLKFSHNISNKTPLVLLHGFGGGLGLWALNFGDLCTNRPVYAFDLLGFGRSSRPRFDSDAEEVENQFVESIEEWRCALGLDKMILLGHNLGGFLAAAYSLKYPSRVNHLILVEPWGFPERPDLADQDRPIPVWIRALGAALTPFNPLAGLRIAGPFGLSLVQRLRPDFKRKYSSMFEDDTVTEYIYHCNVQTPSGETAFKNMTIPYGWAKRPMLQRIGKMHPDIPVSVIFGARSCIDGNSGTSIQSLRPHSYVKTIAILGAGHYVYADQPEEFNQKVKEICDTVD
Peg3 promoter: inhibitors of Peg3 promoter. HeLa PEG-Prom luciferase reporter, luminescence, overnight. inhibition, % at 20 µM. AID 588405. 360,000 compounds, 1.7% hits;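 active means inhibition of at least 50% at 20 µM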
Mdm2-MdmX conf: confirmation of human Mdm2/MdmX interaction inhibitors | shares compounds with Mdm2 MdmX PPI | Mdm2-MdmX binding, luminescent assay | inhibition, % at 8 µM | 10,000 compounds, 55% hits; in the data active means inhibition above about 40%
FLuc counter: counter-screen for Mdm2/MdmX inhibitors: full-length luciferase | 6,200 compounds, 77% hits | SaOS-2 full-length luciferase counterscreen, luminescence | shares compounds with Mdm2 MdmX PPI | inhibition, % at 8 µM | AID 504607;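 active means mean inhibition at 8 µM reaching about 37%, which flags the compound as non-specific, limit read from the data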;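 further: p53-null SaOS-2 cells with luciferase driven by a doxycycline-inducible promoter; compound on cells about two nights before reading with doxycycline added after day one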
Large screens that a line does not name were inactive (follow-up assays come after a bar, where shown).

CCOC(=O)/C(C#N)=N/Nc1ccc(S(=O)(=O)N2CCc3ccccc32)cc1	none
CCc1ccc(-c2nc(CN3CCC(C(=O)NCc4ccc(F)cc4)CC3)c(C)o2)cc1	Mdm2 MdmX PPI 58 | Mdm2-MdmX conf 42 | FLuc counter 67
CCN1C(=O)/C(=C2/Sc3ccc(OC)cc3N2C)SC1=Nc1cccc(O)c1	Mdm2 MdmX PPI 97 | Mdm2-MdmX conf inactive
CC(=O)Nc1ccc(NC2=Nc3ccccc3N3C2=Nc2c(c(C)nn2-c2ccccc2)C3c2ccccc2)cc1 (configuration not stated)	Mdm2 MdmX PPI 84, Peg3 promoter 90 | Mdm2-MdmX conf 90 | FLuc counter inactive
Cc1ccccc1Cn1c(CN2CCN(c3ccc(F)cc3)CC2)nc2c1c(=O)n(C)c(=O)n2C	Mdm2 MdmX PPI 62.1 (no result: CF NFkB block, KKLEB tox, HIF-2a block, ABHD5-PLIN5 inh, Peg3 promoter) | Mdm2-MdmX conf inactive
COc1ccc2[nH]c3c(=O)n(N)c(=O)[nH]c3c2c1	none
COc1ccc(CN2CCN(C3CCC3)CC2CCO)c(F)c1 (configuration not stated)	none
Cc1ccc(S(=O)(=O)N2CCN(C(=O)COC(=O)c3ccc(Cl)nc3)CC2)c(C)c1	none
CCN(CC)c1ccc(/C=N/NC(=O)c2nnn(-c3nonc3N)c2C(C)C)c(O)c1	Mdm2 MdmX PPI 72, Peg3 promoter 53 | Mdm2-MdmX conf 88 | FLuc counter inactive
O=C(C1CCCO1)N1CCN(S(=O)(=O)c2cc(C(F)(F)F)ccc2Cl)CC1 (configuration not stated)	none
CCCCCCCCN1C(=O)[C@H](CC(=O)NCc2ccccc2)C[C@@]2(C(=O)OC)CC(C)(C)CC=C12	none (no result: CF NFkB block, Mdm2 MdmX PPI, KKLEB tox, Peg3 promoter)
CCCC(=NCCc1c(C)[nH]c2ccccc12)C1=C(O)CC(c2ccccc2)CC1=O (configuration not stated)	Mdm2 MdmX PPI 52 | Mdm2-MdmX conf 53 | FLuc counter 55
COC(=O)[C@@]12C[C@@H](CC(=O)N3CCCC3)C(=O)N(Cc3cccc4ccccc34)C1=CCC(C)(C)C2	none (no result: CF NFkB block, Mdm2 MdmX PPI, KKLEB tox, Peg3 promoter)
COc1ccc2nc(N3C(=O)/C(=C/c4ccccc4)NC3=S)sc2c1	Mdm2 MdmX PPI 54 | Mdm2-MdmX conf inactive
O=C(ONC(=O)C1C2C=CC(C2)C1C(=O)NOC(=O)c1ccccc1)c1ccccc1 (configuration not stated)	none (no result: Mdm2 MdmX PPI)
CN1/C(=C\C=[N+](C)c2ccccc2)C(C)(C)c2ccccc21	Mdm2 MdmX PPI 70.3 | Mdm2-MdmX conf 40.5 | FLuc counter 64.1
NC(Cc1ccc(C(F)(F)F)cc1)c1csc(Nc2cnccn2)n1 (configuration not stated)	none (no result: Mdm2 MdmX PPI)
O=C(N/N=C1\CC(c2ccccc2)Oc2ccccc21)c1cccnc1 (configuration not stated)	Mdm2 MdmX PPI 52 | Mdm2-MdmX conf inactive
C[C@H]1CN([C@@H](C)CO)C(=O)c2cc(C#CC3(O)CCCC3)cnc2O[C@H]1CN(C)C(=O)C1CC1	none (no result: Mdm2 MdmX PPI)
COc1ccc(CNC(=O)c2c(C)oc3c2C(=O)c2ccccc2C3=O)cc1	CF NFkB block 90, Mdm2 MdmX PPI 81, KKLEB tox -82, HIF-2a block 73, Peg3 promoter 102 | Mdm2-MdmX conf 84 | FLuc counter 54
COc1cc(NC(=S)NC(=O)c2ccc(C(C)(C)C)cc2)ccc1NC(=O)c1cccs1	Mdm2 MdmX PPI 90 | Mdm2-MdmX conf 68 | FLuc counter inactive
CCCOc1ccccc1C1CC(=O)Nc2cc3c(cc21)OCCO3 (configuration not stated)	Mdm2 MdmX PPI 52 | Mdm2-MdmX conf 49 | FLuc counter 61
CC(C)N(C(=O)C[n+]1ccsc1N)c1ccccc1	none
Cc1nc(Nc2ccc(C(=O)O)cc2)nc(Nc2ccc(C(=O)O)cc2)c1[N+](=O)[O-]	none
O=C(Nc1ccccc1)Nc1ccc(Br)c(Cl)c1	Mdm2 MdmX PPI 86.8 | Mdm2-MdmX conf 43.9 | FLuc counter 48.2
CC1CCN(Cc2c(C(=O)N/N=C/c3ccccc3O)nnn2-c2nonc2N)CC1	Mdm2 MdmX PPI 69, Peg3 promoter 66 | Mdm2-MdmX conf 80 | FLuc counter inactive
CCOC(=O)C(C)(C)N(Cc1ccc(Cl)cc1)S(=O)(=O)c1ccc(Cl)c([N+](=O)[O-])c1	Mdm2 MdmX PPI 95 (no result: CF NFkB block, KKLEB tox, HIF-2a block, ABHD5-PLIN5 inh, Peg3 promoter) | Mdm2-MdmX conf 81 | FLuc counter 50
CCn1ncc(C2=NOC(C(=O)NCc3ccccc3)C2)c1C (configuration not stated)	Mdm2 MdmX PPI 61.9 | Mdm2-MdmX conf 52.0 | FLuc counter 83.7
Nc1ccccc1C(=O)NNC1=C(C(=O)C(F)(F)F)CCC1	Mdm2 MdmX PPI 53 | Mdm2-MdmX conf 49 | FLuc counter 148
CCOc1ccc(C(=O)O/N=C(\N)c2ccc([N+](=O)[O-])cc2)cc1OCC	Mdm2 MdmX PPI 59.8 | Mdm2-MdmX conf 52.3 | FLuc counter 125.5
COc1ccc(C/C(N)=N/OC(=O)c2cccc([N+](=O)[O-])c2)cc1	none
CCc1c(C)sc(NC(=O)c2cc(-c3cc(OC)ccc3OC)on2)c1C#N	Mdm2 MdmX PPI 96.8, KKLEB tox -70.0 | Mdm2-MdmX conf 45.9 | FLuc counter 67.9
COC(=O)c1cc(-c2ccc(Br)cc2)c2c(=O)[nH]c(=O)n(C)c2n1	none
Cc1ccc(-c2cnn3c(N4CCOCC4)cc(C)nc23)cc1	Mdm2 MdmX PPI 64 | Mdm2-MdmX conf 69 | FLuc counter active
Cc1ccc(-c2[nH]ncc2/C=N/n2c(COc3ccccc3)nc3ccccc3c2=O)cc1	Mdm2 MdmX PPI 82, Peg3 promoter 52 | Mdm2-MdmX conf 46 | FLuc counter 56
Cc1cccc(N(C(=O)CNC(=O)c2ccco2)C(C(=O)NC2CCCCC2)c2cccnc2)c1 (configuration not stated)	none
CCCN(CCC)CCNC(=O)c1cc2c(=O)n(CC)c3ccccc3c2s1	Mdm2 MdmX PPI 71 | Mdm2-MdmX conf 46 | FLuc counter 69
COc1cc(CNCCc2c[nH]c3ccccc23)ccc1OCc1ccccc1F	Mdm2 MdmX PPI 90 | Mdm2-MdmX conf inactive
